Rows were chosen to be rich in hits. Some 4% of all compounds tested hit in one or more screens of this group.
FBA Mtb inh = inhibitors of M. tuberculosis fructose-bisphosphate aldolase; 2.3% of 360,000 active; purified M. tuberculosis FBA, fluorescence read-out; inhibition, % at 1 µM; AID 588726;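 also: 0% = vehicle and 100% = reference inhibitor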
Target sequence (P9WQA3 whole entry, looked up): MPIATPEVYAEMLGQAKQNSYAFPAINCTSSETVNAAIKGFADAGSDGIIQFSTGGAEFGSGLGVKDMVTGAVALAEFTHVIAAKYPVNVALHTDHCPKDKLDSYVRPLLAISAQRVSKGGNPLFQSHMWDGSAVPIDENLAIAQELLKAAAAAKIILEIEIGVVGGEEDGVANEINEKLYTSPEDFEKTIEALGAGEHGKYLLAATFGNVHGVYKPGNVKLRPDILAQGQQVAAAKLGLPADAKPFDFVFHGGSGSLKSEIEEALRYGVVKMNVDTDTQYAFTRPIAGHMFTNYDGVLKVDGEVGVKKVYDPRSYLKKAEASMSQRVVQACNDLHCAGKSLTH
GDH-TPI counter-1 = counter-screen for M. tuberculosis FBA inhibitors: GDH-TPI coupled enzymes. GDH-TPI coupled enzyme counterscreen, NADH absorbance. inhibition, % at 4.8 µM. 1.2% of 360,000 active. AID 588335; in the data active = inhibition above about 30%;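 also: 0% = DMSO wells and 100% = wells lacking the enzyme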
MazF activator = activators of E. coli MazEF toxin-antitoxin RNase. P0AE70. FAM/BHQ RNA-DNA oligo cleavage fluorescence, 5 h. activation, % at 20 µM. 0.32% of 350,000 active. AID 504720; in the data active = activation above about 50%
Target sequence (P0AE70 whole entry, looked up): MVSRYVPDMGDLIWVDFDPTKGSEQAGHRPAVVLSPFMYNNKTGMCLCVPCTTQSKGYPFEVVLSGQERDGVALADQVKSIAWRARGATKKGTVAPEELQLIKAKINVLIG
CCHFV vOTU inh = blocks the CCHF virus ovarian tumor domain protease; CCHFV vOTU protease, Pep-AMC fluorescence; inhibition, % at 11.5 µM; 0.55% of 370,000 active; AID 651958; in the data active = inhibition above about 30%; also: 0% = vehicle wells with enzyme and 100% = no enzyme wells
Mtb betalactam = beta-lactam sensitization of Mtb H37Rv | M. tuberculosis H37Rv growth with meropenem, percent inhibition | inhibition, % at 25 µM | 0.27% of 330,000 active; call rule not given here;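 also: growth measured after seven days incubation then overnight dye step; 0% = bacteria only wells and 100% = bacteria with antibiotic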
Mtb FBA inh conf = confirmation of M. tuberculosis fructose-bisphosphate aldolase inhibitors. shares compounds with FBA Mtb inh. purified M. tuberculosis FBA, fluorescence read-out. inhibition, % at 1 µM. 78% of 5,600 active. AID 651616;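 also: 0% = vehicle wells and 100% = reference inhibitor wells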
GDH-TPI counter-2 = GDH-TPI inhibition counter-screen for FBA inhibitors | inhibition, % at 1 µM | shares compounds with FBA Mtb inh | GDH-TPI coupled enzyme counterscreen, fluorescence | 81% of 5,600 active; in the data active = inhibition above about 10%
An asterisk follows results filed as active; ? = inconclusive; . = not tested or not shown; + = active, no number. Rule as the data show it, unless noted: active = inhibition above about 27%; inactive = the rest.

SMILES	FBA Mtb inh	GDH-TPI counter-1	MazF activator	CCHFV vOTU inh	Mtb betalactam	Mtb FBA inh conf	GDH-TPI counter-2
CCOc1cc(S(=O)(=O)NCCc2ccccc2C)c(OCC)cc1-n1cnnn1	51*	7	-2	-28	7	22	12*
Cc1cc(OCC(=O)NCC(O)c2ccccc2)c2c3c(c(=O)oc2c1)CCC3 (stereo not given)	14	2	7	3	3	.	.
COc1ccc(OC)c(/C=C/C(=O)N2CCN(S(=O)(=O)c3ccc(C)cc3C)CC2)c1	29*	12	-5	-32	-4	-2	-3
CN(C)CCCNc1nc(-c2ccccc2)c2c(c1C#N)CC(C)(C)OC2	45*	9	15	-38	-5	107*	85*
CCOc1ccc(-c2nc(C#N)c(N3CCCCCC3)o2)cc1	100*	14	-1	-22	4	46*	42*
Nn1c(SCC(=O)N2CCOCC2)nnc1-c1cc(-c2ccc(F)cc2)n[nH]1	.	.	.	-6	.	.	.
COc1ccc(CCn2c(=N)c(C(=O)NCc3ccco3)cc3c(=O)n4ccccc4nc32)cc1OC	5	16	-14	-4	.	.	.
CC(OC(=O)c1ccc(S(=O)(=O)NCc2ccco2)cc1)C(=O)Nc1ccc(Cl)cn1 (stereo not given)	-1	-2	2	3	10	.	.
Cc1cccc(NC(=O)CNC(=O)COc2ccc(-c3ccc(C#N)cc3)cc2)c1C	29*	10	-30	-10	-5	101*	80*
CN(C)c1ccc(/C=C(/NC(=O)c2ccccc2)C(=O)NCCN2CCOCC2)cc1	-3	28	6	15	-1	.	.
CC(Sc1nnc(N)s1)C(=O)NC1CCCCC1C (stereo not given)	5	1	-2	1	3	.	.
COc1ccc(NC(=O)NNC(=O)c2ccc3ccccc3c2O)c(OC)c1	40*	4	-3	-18	19	52*	44*
Cc1cc2c(c(=O)o1)[C@@]1(C(=O)N(C)c3c(Br)cccc31)C1=C(CCCC1=O)O2	.	.	.	4	.	.	.
CC[C@@H]1C=C(C(=O)O)[C@H](c2ccc(Cl)c(Cl)c2)N1S(=O)(=O)c1ccc(C)cc1	-4	9	-5	10	-9	.	.
O=C(COC(=O)c1ccccc1NCCO)NCCC1=CCCCC1	63*	3	-9	-66	-12	175*	130*
Cn1c2ccccc2c2ncn(Cc3ccc(F)cc3)c(=O)c21	16	3	-2	-6	3	.	.
COc1cccc(N(C)C(=O)[C@@H](C2CC2)[C@@H](O)c2ccc(Cl)cc2)c1	.	.	.	4	.	.	.
O=C(NCCc1c[nH]c2ccccc12)OCc1cn(-c2ccc(Cl)cc2)nn1	.	.	.	2	.	.	.
C=CCN(c1ccccc1)S(=O)(=O)c1cccc(C(=O)O)c1	54*	4	-4	21	-8	199*	189*
O=C(NCc1cc2ccccc2[nH]1)C1CCC(=O)N(CCCN2CCCC2=O)C1 (stereo not given)	30*	5	10	5	-7	62*	32*
C=CCN1C(=O)[C@@H](CC(=O)NCc2cccc3ccccc23)[C@]2(C(=O)OC)CCCCC=C12	.	.	.	7	.	.	.
C[C@@H]1[C@@H](O)C[C@]2(C[C@@H](O)c3ccccc3O2)O[C@H]1c1ccccc1	.	.	.	-3	.	.	.
Cc1c(OC(C)C(=O)NCC(O)c2ccccc2)ccc2c3c(c(=O)oc12)CCCC3 (stereo not given)	48*	21	-2	-1	0	+	197*
COC(=O)C(C(C)=O)C1=C/C(=N\S(=O)(=O)c2ccc(C)cc2)c2ccccc2C1=O (stereo not given)	3	2	8	.	0	.	.
O=S(=O)(CC1NCc2cc(F)ccc21)NCc1ccccc1 (stereo not given)	.	.	.	0	.	.	.
SMILES	FBA Mtb inh	GDH-TPI counter-1	MazF activator	CCHFV vOTU inh	Mtb betalactam	Mtb FBA inh conf	GDH-TPI counter-2
Clc1ccc(SCc2cn3ccccc3n2)cc1	61*	0	-11	4	0	+	+
O=C1NC(c2ccccc2O)Nc2ccccc21 (stereo not given)	33*	13	-4	-57	-6	19	11*
O=C(Nc1ccc(Cl)cn1)c1cc(S(=O)(=O)N2CCCCC2)ccc1Cl	77*	-3	13	11	-1	-6	-6
Cc1c(C)c2ccc(OCC(=O)NC3CCN(Cc4ccccc4)CC3)cc2oc1=O	39*	13	12	-25	4	50*	39*
CN(C)c1ccc(/C=C/c2ccc3c4ccccc4ccc3[n+]2-c2ccccc2)cc1	36*	9	-10	0	.	122*	101*
CC(C)c1ccc(NC(=O)C2(C)Cc3c(-c4ccc(N(C)C)cc4)ccnc3O2)cc1 (stereo not given)	21	8	.	-30	.	.	.
O=c1[nH]c2cc3c(cc2cc1CN(CCCO)Cc1nnnn1Cc1ccc(F)cc1)OCO3	36*	24	10	-10	8	35*	30*
CC(=O)NC(c1ccco1)c1cc(Cl)c2ccccc2c1O (stereo not given)	37*	12	15	-4	5	+	+
CCC(C)NC(=O)c1cc2c(=O)[nH]c3ccc(C)cc3c2s1 (stereo not given)	70*	24	11	-18	5	89*	65*
CC(C)(C)c1ccc(-c2nnc(SCC3CCCCO3)n2-c2ccc(Cl)cc2)cc1 (stereo not given)	.	.	.	16	.	.	.
O=S1(=O)c2ccc(N3CCSCC3)cc2Oc2ccccc2CN1Cc1cn(Cc2ccc(F)cc2)nn1	.	.	.	5	.	.	.
Cc1sc2nc(-c3ccccn3)[nH]c(=O)c2c1-c1ccccc1	31*	7	11	-8	91	46*	37*
CCCCn1nc2cc(C(=O)NCc3ccc(OC)cc3)ccc2c1OCC	40*	8	8	-37	55	94*	85*
COCCN(C(=O)COC(=O)c1ccco1)c1c(N)n(Cc2ccccc2)c(=O)[nH]c1=O	-2	2	-3	4	-4	.	.
CC(C)n1c(NCc2cc(Cl)ccc2O)nc2ccccc21	-1	6	5	10	5	.	.
NC(=O)c1ccc(NCCc2cccs2)cc1	4	.	.	14	.	.	.
CC(C)C(=O)Nc1c2c(nc3ccccc13)N(C)CC2	74*	12	7	-65	6	+	+
FC(F)(F)c1nc2ccccc2n2c(-c3ccc(Cl)cc3)nnc12	61*	2	10	-7	-9	6	0
COc1ccc(Nc2c(-c3ccco3)nc3ccc(C)cn23)cc1	18	22	2	-7	0	.	.
O=[N+]([O-])c1cccc(-c2nc(-c3ccccc3)c(-c3cccs3)[nH]2)c1	6	20	20	-2	-5	.	.
COc1cccc(CNC(=O)C2(C)Oc3ccccc3NC2=O)c1 (stereo not given)	1	0	-1	-1	-1	.	.
Cn1c(CCCNC(=O)c2ccco2)nc2ccccc21	3	15	-3	-2	.	.	.
O=C(NCc1cccnc1)c1cccc(Cl)c1	1	0	4	3	-3	.	.
Cn1ccc2c(-c3cccc4ccccc34)cc3c(c21)C1CCC3O1 (stereo not given)	58*	.	.	-14	.	60*	42*
CN1CCN(CCCNC(=O)c2cc3c(-c4ccc(Cl)cc4)nn(C)c3s2)CC1	28*	13	5	-1	70	62*	57*
Nc1[nH]c(C(=O)c2ccccc2)c(-c2ccccc2Br)c1C(=O)c1cccs1	.	.	.	6	.	.	.
Cc1c(CCC(=O)O)c(=O)oc2cc(OCc3ccccc3Br)ccc12	61*	9	0	-46	4	99*	69*

Assay outcomes deposited in PubChem by several laboratories.
